The campaign covered roughly 5,500 compounds. About 2,000 (36%) were called active. Not shown: some 18% with an inconclusive outcome. Rule as the data show it: active = normalized growth mostly below about 0.91 (no sharp cut-off); inconclusive = no clear call, values can overlap the other calls; inactive = mostly above about 0.92. The list shows a part of the results.
Test: chemical genetic growth profiling, strain panel (AID 1159580);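 also: tested at 20 µM; growth read once vehicle control cultures reached saturation at 30 °C; 1 = growth at the plate median or of vehicle wells; lower values mean less growth of the strain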
Conditions: growth OD

Measured: normalized growth

COc1ccc(NS(=O)(=O)c2ccc(N)cc2)nn1
inactive: S. cerevisiae deletion strains, locus YKL009W, strain mrt4, stronger effect = lower value 1 | S. cerevisiae deletion strains, locus YKL068W, stronger effect = lower value 0.997 | S. cerevisiae deletion strains, locus YKL085W, strain MDH1 (second series), stronger effect = lower value 0.999 | S. cerevisiae deletion strains, locus YKL085W, strain MDH1, stronger effect = lower value 0.999 | S. cerevisiae deletion strains, locus YKL160W, strain elf1, stronger effect = lower value 0.984 | S. cerevisiae deletion strains, locus YKL190W, strain CNB1, stronger effect = lower value 1.02 | S. cerevisiae deletion strains, locus YKR001C, strain vps1, stronger effect = lower value 0.985 | S. cerevisiae deletion strains, locus YKR026C, strain gcn3, stronger effect = lower value 1.01 | S. cerevisiae deletion strains, locus YKR091W, strain srl3, stronger effect = lower value 0.993 | S. cerevisiae deletion strains, locus YLL001W, strain dnm1, stronger effect = lower value 0.967 | S. cerevisiae deletion strains, locus YLL026W, stronger effect = lower value 0.997 | S. cerevisiae deletion strains, locus YLL041C, strain sdh2, stronger effect = lower value 0.993 | S. cerevisiae deletion strains, locus YLR027C, strain aat2, stronger effect = lower value 1 | S. cerevisiae deletion strains, locus YLR039C, strain RIC1, stronger effect = lower value 1.01 | S. cerevisiae deletion strains, locus YLR058C, strain SHM2, stronger effect = lower value 1.03 | S. cerevisiae deletion strains, locus YLR102C, strain apc9, stronger effect = lower value 0.986 | S. cerevisiae deletion strains, locus YLR113W, strain HOG1, stronger effect = lower value 1.01 | S. cerevisiae deletion strains, locus YLR221C, strain rsa3, stronger effect = lower value 0.989 | S. cerevisiae deletion strains, locus YLR258W, strain gsy2, stronger effect = lower value 0.971 | S. cerevisiae deletion strains, locus YLR262C, strain YPT6 (second series), stronger effect = lower value 1.02 | S. cerevisiae deletion strains, locus YLR262C, strain YPT6, stronger effect = lower value 1.06 | S. cerevisiae deletion strains, locus YLR268W, strain sec22, stronger effect = lower value 0.99 | S. cerevisiae deletion strains, locus YLR320W, strain mms22, stronger effect = lower value 0.961 | S. cerevisiae deletion strains, locus YLR330W, strain CHS5, stronger effect = lower value 1.01 | S. cerevisiae deletion strains, locus YLR342W, strain FKS1 (second series), stronger effect = lower value 1.01 | S. cerevisiae deletion strains, locus YLR342W, strain FKS1, stronger effect = lower value 0.963 | S. cerevisiae deletion strains, locus YLR357W, strain rsc2, stronger effect = lower value 0.945 | S. cerevisiae deletion strains, locus YLR370C, strain arc18, stronger effect = lower value 0.999 | S. cerevisiae deletion strains, locus YLR371W, strain rom2, stronger effect = lower value 0.983 | S. cerevisiae deletion strains, locus YLR384C, strain iki3, stronger effect = lower value 1.02 | S. cerevisiae deletion strains, locus YLR418C, strain cdc73, stronger effect = lower value 1 | S. cerevisiae deletion strains, locus YML016C, strain PPZ1, stronger effect = lower value 1.02 | S. cerevisiae deletion strains, locus YML032C, strain rad52, stronger effect = lower value 0.994 | S. cerevisiae deletion strains, locus YML120C, strain ndi1, stronger effect = lower value 1 | S. cerevisiae deletion strains, locus YML124C, strain tub3, stronger effect = lower value 0.994 | S. cerevisiae deletion strains, locus YMR058W, strain fet3, stronger effect = lower value 1.01 | S. cerevisiae deletion strains, locus YMR078C, strain ctf18, stronger effect = lower value 0.997 | S. cerevisiae deletion strains, locus YMR125W, strain sto1, stronger effect = lower value 1.01 | S. cerevisiae deletion strains, locus YMR129W, stronger effect = lower value 0.989 | S. cerevisiae deletion strains, locus YMR205C, strain PFK2, stronger effect = lower value 0.986 | S. cerevisiae deletion strains, locus YMR223W, strain ubp8, stronger effect = lower value 0.99 | S. cerevisiae deletion strains, locus YMR231W, strain pep5, stronger effect = lower value 0.994 | S. cerevisiae deletion strains, locus YMR307W, strain GAS1, stronger effect = lower value 1.01 | S. cerevisiae deletion strains, locus YNL067W, strain RPL9B, stronger effect = lower value 1.03 | S. cerevisiae deletion strains, locus YNL071W, strain lat1, stronger effect = lower value 1 | S. cerevisiae deletion strains, locus YNL128W, strain TEP1, stronger effect = lower value 1.02 | S. cerevisiae deletion strains, locus YNL153C, strain GIM3, stronger effect = lower value 1.04 | S. cerevisiae deletion strains, locus YNL183C, strain NPR1, stronger effect = lower value 0.935 | S. cerevisiae deletion strains, locus YNL209W, strain ssb2, stronger effect = lower value 1.01 | S. cerevisiae deletion strains, locus YNL233W, strain BNI4, stronger effect = lower value 1.03 | S. cerevisiae deletion strains, locus YNL248C, strain rpa49, stronger effect = lower value 0.994 | S. cerevisiae deletion strains, locus YNL250W, strain rad50, stronger effect = lower value 0.984 | S. cerevisiae deletion strains, locus YNL271C, strain bni1, stronger effect = lower value 0.983 | S. cerevisiae deletion strains, locus YNL298W, strain CLA4, stronger effect = lower value 0.981 | S. cerevisiae deletion strains, locus YNL307C, strain MCK1, stronger effect = lower value 0.993 | S. cerevisiae deletion strains, locus YNL322C, strain KRE1 (second series), stronger effect = lower value 0.974 | S. cerevisiae deletion strains, locus YNR049C, strain mso1, stronger effect = lower value 0.999 | S. cerevisiae deletion strains, locus YNR052C, strain pop2, stronger effect = lower value 0.987 | S. cerevisiae deletion strains, locus YOL006C, strain TOP1, stronger effect = lower value 1.09 | S. cerevisiae deletion strains, locus YOL012C, strain htz1 1.23 | S. cerevisiae deletion strains, locus YOL147C, strain pex11, stronger effect = lower value 0.99 | S. cerevisiae deletion strains, locus YOR001W, strain rrp6, stronger effect = lower value 1 | S. cerevisiae deletion strains, locus YOR061W, strain CKA2, stronger effect = lower value 1.02 | S. cerevisiae deletion strains, locus YOR069W, strain VPS5, stronger effect = lower value 1.01 | S. cerevisiae deletion strains, locus YOR070C, strain gyp1, stronger effect = lower value 1 | S. cerevisiae deletion strains, locus YOR080W, strain dia2, stronger effect = lower value 1 | S. cerevisiae deletion strains, locus YOR083W, strain WHI5, stronger effect = lower value 0.947 | S. cerevisiae deletion strains, locus YOR106W, strain vam3, stronger effect = lower value 1 | S. cerevisiae deletion strains, locus YOR136W, strain idh2, stronger effect = lower value 0.996 | S. cerevisiae deletion strains, locus YOR144C, strain elg1, stronger effect = lower value 0.992 | S. cerevisiae deletion strains, locus YOR184W, strain ser1, stronger effect = lower value 0.996 | S. cerevisiae deletion strains, locus YOR231W, strain MKK1, stronger effect = lower value 0.998 | S. cerevisiae deletion strains, locus YOR265W, strain rbl2, stronger effect = lower value 1 | S. cerevisiae deletion strains, locus YOR270C, strain vph1, stronger effect = lower value 1.05 | S. cerevisiae deletion strains, locus YOR290C, strain snf2, stronger effect = lower value 0.991 | S. cerevisiae deletion strains, locus YOR316C, strain cot1, stronger effect = lower value 0.985 | S. cerevisiae deletion strains, locus YPL051W, strain arl3, stronger effect = lower value 0.976 | S. cerevisiae deletion strains, locus YPL055C, strain LGE1, stronger effect = lower value 1.07 | S. cerevisiae deletion strains, locus YPL078C, strain atp4, stronger effect = lower value 0.994 | S. cerevisiae deletion strains, locus YPL106C, strain sse1, stronger effect = lower value 0.96 | S. cerevisiae deletion strains, locus YPL240C, strain hsp82, stronger effect = lower value 1 | S. cerevisiae deletion strains, locus YPL241C, strain CIN2, stronger effect = lower value 1.01 | S. cerevisiae deletion strains, locus YPL256C, strain CLN2, stronger effect = lower value 0.985 | S. cerevisiae deletion strains, locus YPR119W, strain clb2, stronger effect = lower value 0.997 | S. cerevisiae deletion strains, locus YPR141C, strain kar3, stronger effect = lower value 0.988 | S. cerevisiae deletion strains, locus YPR163C, strain tif3, stronger effect = lower value 0.99 | S. cerevisiae deletion strains, locus YPR167C, strain met16, stronger effect = lower value 0.992 | S. cerevisiae deletion strains, strain wtn01, stronger effect = lower value 0.986 | S. cerevisiae strains, strain wild type, stronger effect = lower value 1.01
